Assay results published in ChEMBL document CHEMBL2218924, “A broad activity screen in support of a chemogenomic map for kinase signalling research and drug discovery” (Biochem J, 2013).

Assays:
[1] = target: T1, Mitogen-activated protein kinase kinase kinase 5 (Homo sapiens) (UniProt Q99683); settings: at 10 µM
T1 sequence (whole entry): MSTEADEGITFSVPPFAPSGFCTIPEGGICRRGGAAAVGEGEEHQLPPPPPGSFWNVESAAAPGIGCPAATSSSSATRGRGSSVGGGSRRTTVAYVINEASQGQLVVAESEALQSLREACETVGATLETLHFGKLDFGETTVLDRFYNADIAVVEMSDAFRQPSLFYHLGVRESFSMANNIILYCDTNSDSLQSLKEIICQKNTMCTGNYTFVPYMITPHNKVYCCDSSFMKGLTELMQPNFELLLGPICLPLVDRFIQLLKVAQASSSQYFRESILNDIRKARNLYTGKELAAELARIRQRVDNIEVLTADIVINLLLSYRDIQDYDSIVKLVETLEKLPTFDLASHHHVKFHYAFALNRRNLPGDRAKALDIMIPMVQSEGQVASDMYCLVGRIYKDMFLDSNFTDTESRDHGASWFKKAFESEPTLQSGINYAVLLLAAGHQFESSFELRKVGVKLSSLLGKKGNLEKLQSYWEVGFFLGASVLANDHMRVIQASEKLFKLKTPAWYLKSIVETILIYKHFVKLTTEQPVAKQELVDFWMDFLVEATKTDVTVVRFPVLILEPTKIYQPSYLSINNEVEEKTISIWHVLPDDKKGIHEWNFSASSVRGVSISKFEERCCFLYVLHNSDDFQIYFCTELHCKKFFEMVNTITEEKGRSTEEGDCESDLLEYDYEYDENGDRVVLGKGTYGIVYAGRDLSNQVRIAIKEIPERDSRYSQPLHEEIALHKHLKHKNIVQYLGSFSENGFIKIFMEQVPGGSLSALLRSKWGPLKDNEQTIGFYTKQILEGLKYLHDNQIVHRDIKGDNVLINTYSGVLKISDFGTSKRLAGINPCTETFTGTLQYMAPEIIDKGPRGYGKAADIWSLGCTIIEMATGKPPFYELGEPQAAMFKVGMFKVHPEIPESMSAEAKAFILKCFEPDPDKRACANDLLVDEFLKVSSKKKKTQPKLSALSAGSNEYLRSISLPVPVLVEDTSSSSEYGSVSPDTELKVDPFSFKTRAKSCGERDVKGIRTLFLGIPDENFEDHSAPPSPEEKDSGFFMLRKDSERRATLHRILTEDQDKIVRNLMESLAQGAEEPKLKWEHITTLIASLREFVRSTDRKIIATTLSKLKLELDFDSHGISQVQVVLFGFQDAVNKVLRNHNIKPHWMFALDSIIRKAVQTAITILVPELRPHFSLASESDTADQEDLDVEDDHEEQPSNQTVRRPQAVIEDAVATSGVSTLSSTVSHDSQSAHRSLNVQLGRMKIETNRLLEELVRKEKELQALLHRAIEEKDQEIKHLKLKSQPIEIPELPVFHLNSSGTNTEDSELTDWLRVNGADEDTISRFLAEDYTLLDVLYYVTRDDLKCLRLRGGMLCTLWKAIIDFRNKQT

[2] = target: Tyrosine-protein kinase ABL1 (Homo sapiens) (UniProt P00519); settings: at 1 µM
Chain of Tyrosine-protein kinase ABL1 (Homo sapiens) (P00519 whole entry): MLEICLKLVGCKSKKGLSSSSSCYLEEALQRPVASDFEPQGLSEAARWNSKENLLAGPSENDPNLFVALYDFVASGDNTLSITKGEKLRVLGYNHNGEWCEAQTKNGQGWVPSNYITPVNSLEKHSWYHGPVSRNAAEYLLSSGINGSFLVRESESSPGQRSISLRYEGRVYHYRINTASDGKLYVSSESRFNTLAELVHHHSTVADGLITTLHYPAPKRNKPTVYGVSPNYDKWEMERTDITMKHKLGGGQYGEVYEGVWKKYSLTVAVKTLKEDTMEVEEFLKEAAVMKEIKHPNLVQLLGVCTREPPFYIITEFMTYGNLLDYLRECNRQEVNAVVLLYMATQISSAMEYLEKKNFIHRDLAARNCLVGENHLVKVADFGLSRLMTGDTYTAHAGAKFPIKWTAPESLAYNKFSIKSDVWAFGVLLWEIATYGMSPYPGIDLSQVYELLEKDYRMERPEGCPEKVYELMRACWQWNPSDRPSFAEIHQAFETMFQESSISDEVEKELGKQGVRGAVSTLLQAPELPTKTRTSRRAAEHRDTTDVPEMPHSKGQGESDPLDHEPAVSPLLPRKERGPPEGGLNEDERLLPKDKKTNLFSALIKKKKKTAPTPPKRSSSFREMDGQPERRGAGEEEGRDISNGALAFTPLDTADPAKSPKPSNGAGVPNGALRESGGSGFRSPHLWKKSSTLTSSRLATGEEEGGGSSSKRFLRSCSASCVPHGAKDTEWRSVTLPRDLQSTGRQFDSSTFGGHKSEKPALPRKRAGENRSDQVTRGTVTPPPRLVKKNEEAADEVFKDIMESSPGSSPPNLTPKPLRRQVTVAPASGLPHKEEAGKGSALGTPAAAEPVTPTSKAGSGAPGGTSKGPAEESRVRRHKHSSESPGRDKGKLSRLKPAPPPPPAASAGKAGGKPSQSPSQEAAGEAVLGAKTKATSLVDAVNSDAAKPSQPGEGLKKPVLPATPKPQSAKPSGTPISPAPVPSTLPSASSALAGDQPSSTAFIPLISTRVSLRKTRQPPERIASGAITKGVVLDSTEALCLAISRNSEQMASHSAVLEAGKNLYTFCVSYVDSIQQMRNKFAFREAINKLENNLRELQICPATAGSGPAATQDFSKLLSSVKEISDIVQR

[3] = target: Tyrosine-protein kinase ABL1 (Homo sapiens) (UniProt P00519); settings: at 10 µM
[4] = target: Tyrosine-protein kinase ABL2 (Homo sapiens) (UniProt P42684); settings: at 1 µM
Chain of Tyrosine-protein kinase ABL2 (Homo sapiens) (P42684 whole entry): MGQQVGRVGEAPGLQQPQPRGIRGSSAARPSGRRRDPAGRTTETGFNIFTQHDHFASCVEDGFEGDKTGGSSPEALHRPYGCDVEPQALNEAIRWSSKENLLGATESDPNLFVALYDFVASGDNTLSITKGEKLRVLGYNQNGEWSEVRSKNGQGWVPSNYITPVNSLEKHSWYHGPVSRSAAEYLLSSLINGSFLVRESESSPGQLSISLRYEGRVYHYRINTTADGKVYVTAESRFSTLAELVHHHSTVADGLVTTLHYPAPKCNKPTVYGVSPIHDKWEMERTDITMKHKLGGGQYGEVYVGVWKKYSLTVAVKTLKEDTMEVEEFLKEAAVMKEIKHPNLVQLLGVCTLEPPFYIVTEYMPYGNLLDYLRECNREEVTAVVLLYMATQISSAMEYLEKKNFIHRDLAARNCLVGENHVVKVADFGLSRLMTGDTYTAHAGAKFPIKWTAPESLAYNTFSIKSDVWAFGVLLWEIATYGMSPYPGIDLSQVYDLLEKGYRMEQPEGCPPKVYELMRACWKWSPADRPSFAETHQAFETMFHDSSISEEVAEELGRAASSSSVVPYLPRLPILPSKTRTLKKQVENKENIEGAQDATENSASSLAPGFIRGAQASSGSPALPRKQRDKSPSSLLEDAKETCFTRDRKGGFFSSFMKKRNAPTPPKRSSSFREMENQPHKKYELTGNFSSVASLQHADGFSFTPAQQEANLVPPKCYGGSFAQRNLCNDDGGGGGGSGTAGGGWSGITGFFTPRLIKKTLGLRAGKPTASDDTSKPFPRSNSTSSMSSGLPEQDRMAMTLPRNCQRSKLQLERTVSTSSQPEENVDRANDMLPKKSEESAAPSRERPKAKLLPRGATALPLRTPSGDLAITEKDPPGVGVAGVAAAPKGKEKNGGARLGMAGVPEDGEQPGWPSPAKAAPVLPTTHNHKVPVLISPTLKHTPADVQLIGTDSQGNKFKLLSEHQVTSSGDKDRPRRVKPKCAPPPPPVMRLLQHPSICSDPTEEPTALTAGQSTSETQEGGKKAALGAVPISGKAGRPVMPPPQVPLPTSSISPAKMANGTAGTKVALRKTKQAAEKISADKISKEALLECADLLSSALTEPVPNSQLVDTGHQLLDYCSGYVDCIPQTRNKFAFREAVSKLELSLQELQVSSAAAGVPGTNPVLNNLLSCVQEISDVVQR

[5] = target: Tyrosine-protein kinase ABL2 (Homo sapiens) (UniProt P42684); settings: at 10 µM
[6] = target: T2, Aurora kinase A (Homo sapiens) (UniProt O14965); settings: at 1 µM
T2 sequence (whole entry): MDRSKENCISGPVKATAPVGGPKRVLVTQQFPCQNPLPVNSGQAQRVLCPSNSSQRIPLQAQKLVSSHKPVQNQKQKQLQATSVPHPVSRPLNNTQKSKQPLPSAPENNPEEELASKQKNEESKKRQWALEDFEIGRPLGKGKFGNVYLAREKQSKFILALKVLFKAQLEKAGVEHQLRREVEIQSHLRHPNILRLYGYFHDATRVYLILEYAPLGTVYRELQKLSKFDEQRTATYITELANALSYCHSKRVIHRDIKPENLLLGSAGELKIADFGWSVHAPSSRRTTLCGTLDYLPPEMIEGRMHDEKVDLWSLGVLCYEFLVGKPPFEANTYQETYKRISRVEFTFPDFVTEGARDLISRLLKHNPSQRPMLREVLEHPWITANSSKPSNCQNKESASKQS

[7] = target: T2, Aurora kinase A (Homo sapiens); settings: at 10 µM
[8] = target: Aurora kinase B (Homo sapiens) (UniProt Q96GD4); settings: at 1 µM
Chain of Aurora kinase B (Homo sapiens) (Q96GD4 whole entry): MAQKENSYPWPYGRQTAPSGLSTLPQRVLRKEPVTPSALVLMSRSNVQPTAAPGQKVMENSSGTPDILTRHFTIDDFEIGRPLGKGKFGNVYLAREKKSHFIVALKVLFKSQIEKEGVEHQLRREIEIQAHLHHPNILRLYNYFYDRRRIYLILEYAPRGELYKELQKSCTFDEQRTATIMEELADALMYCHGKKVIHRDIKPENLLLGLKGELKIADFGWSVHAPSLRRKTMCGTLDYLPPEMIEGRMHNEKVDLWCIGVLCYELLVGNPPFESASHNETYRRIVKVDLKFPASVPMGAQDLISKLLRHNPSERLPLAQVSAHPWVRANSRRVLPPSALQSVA

[9] = target: Aurora kinase B (Homo sapiens) (UniProt Q96GD4); settings: at 10 µM
[10] = target: T3, Protein kinase C zeta type (Homo sapiens) (UniProt Q05513); settings: at 1 µM
T3 sequence (whole entry): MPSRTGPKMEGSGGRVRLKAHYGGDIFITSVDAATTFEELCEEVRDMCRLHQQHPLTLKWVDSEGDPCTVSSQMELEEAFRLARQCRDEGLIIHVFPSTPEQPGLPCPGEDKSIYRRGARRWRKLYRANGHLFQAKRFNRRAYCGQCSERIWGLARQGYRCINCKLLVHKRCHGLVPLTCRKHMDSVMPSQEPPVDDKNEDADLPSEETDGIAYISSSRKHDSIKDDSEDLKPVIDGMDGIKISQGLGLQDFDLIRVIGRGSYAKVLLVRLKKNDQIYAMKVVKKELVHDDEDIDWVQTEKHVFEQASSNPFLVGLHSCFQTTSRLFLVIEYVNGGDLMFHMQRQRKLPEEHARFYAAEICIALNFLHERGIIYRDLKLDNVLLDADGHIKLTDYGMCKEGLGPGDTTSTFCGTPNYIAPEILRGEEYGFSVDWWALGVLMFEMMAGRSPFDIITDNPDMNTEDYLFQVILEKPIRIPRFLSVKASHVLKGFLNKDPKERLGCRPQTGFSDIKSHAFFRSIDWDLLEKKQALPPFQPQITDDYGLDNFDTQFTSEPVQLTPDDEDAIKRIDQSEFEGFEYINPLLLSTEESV

Structure (SMILES) | residual activity [1] | residual activity [2] | residual activity [3] | residual activity [4] | residual activity [5] | residual activity [6] | residual activity [7] | residual activity [8] | residual activity [9] | residual activity [10]
COc1cc2ncc(-c3ccccc3)nc2cc1OC | 77% | 96% | 83% | 99% | 84% | 83% | 98% | 83% | 50% | 
NC(=O)c1ccc2[nH]c(-c3ccc(Oc4ccc(Cl)cc4)cc3)nc2c1 | 61% | 106% | 130% | 128% | 95% | 88% | 86% | 68% | 34% | 99% (inactive)
O=C1NC(=O)/C(=C/c2ccc3c(c2)OC(F)(F)O3)S1 | 97% | 103% | 79% | 94% | 98% | 90% | 57% | 74% | 64% | 97% (inactive)
Oc1n[nH]c2nnc(-c3c(-c4ccccc4)nn4ccccc34)cc12 | 105% | 81% |  | 95% | 64% | 104% | 93% | 5% | 2% | 107% (inactive)
Nc1cccc(-c2cc3c(Oc4cccc(O)c4)ncnc3[nH]2)c1 | 95% | -6% | -5% | -3% | -2% | 28% | 1% | 9% | 0% | 
CN(C)c1ccc(/C=C2\C(=O)Nc3ccccc32)cc1 | 99% | 100% | 87% | 103% | 89% | 56% | 26% | 13% | 4% | 118% (inactive)
CC(C)n1cnc2/c(=N/c3cccc(Cl)c3)nc(NCCO)[nH]c21 | 86% | 73% | 25% | 52% | 10% | 88% | 47% | 13% | 3% | 100% (inactive)
N#CCCc1ccc2c(c1)-c1[nH]c3ccc([N+](=O)[O-])cc3c1CC(=O)N2 |  | 31% | 13% | 48% | 17% | 61% | 37% | 8% | 1% | 69% (inactive)
Nc1ccc2ncnc(NCCc3ccc(Oc4ccccc4)cc3)c2c1 | 80% | 100% | 101% | 104% | 78% | 102% | 110% | 41% | 11% | 108% (inactive)
COc1cc2ncnc(N3CCN(C(=O)Nc4ccc(Oc5ccccc5)cc4)CC3)c2cc1OC | 67% |  |  | 110% | 118% | 51% | 48% | 15% | 7% | 113% (inactive)
Cc1cccc(-c2[nH]c(C(C)(C)C)nc2-c2ccc3c(c2)OCO3)n1 | 88% | 96% | 102% |  | 97% | 93% |  | 106% | 95% | 
O=C1Nc2ccc(Br)cc2/C1=C\c1cc2c([nH]1)CCCC2 | 81% | 105% | 75% |  |  |  |  | 18% | 8% | 103% (inactive)
O=C1c2ccccc2-[n+]2ccc3c([nH]c4ccccc43)c21 | 92% | 102% | 102% | 111% | 87% | 101% | 89% | 93% | 52% | 98% (inactive)
O=C1Nc2cc(Br)ccc2/C1=C1/Nc2ccccc2/C1=N\O | 86% |  | 6% | 16% | 2% | 31% | 25% | 3% | -1% | 103% (inactive)
CC[n+]1c(/C=C/N(C)c2ccccc2)n(-c2ccccc2)c2ccc(-c3nc4ccccc4s3)cc21 | 102% | 115% | 146% | 112% | 85% | 117% | 139% | 139% | 91% | 107% (inactive)
Cc1cc(Nc2nc(-c3ccccc3)nc3ccccc23)n[nH]1 | 100% | 54% |  | 33% | 3% | 1% | 0% | -2% | 0% | 110% (inactive)
CC(=O)c1ccc(N2CCOCC2)cc1O | 95% |  |  | 110% | 102% | 109% | 100% | 100% | 95% | 107% (inactive)
COc1ccc(CNc2nc(N(CCO)CCO)nc3c2ncn3C(C)C)cc1 | 85% | 100% | 73% | 113% | 76% | 89% | 96% | 95% | 73% | 105% (inactive)
